Compound activity from PubChem.
esBAF inh: SWI/SNF esBAF complex inhibition. mouse ES cells, Bmi1-luciferase knock-in reporter, 24 h; 100% = twice the neutral-well signal. reporter increase, % at 12.5 µM. hit rate 2% among 350,000; in the data active = activation above about 40%; inconclusive = no clear call, values can overlap the other calls;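 note: 0% = median of the plate's neutral control wells and 100% = double that signal; a rise in the Bmi1 reporter signal indicates esBAF inhibition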
PvdQ acylase: blocks Pseudomonas aeruginosa PvdQ acylase activity. purified PvdQ acylase, fluorescence plate reader. inhibition, % at 10 µM. hit rate 0.063% among 340,000. AID 488965; in the data active = inhibition above about 30%, passing the limit was not always enough; inconclusive = no clear call, values can overlap the other calls;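 note: 0% = vehicle neutral wells and 100% = reference inhibitor wells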
MITF TRPM1 HTS: activators of MITF-driven TRPM1 promoter activity in SK-MEL-5 cells; SK-MEL-5 TRPM1-promoter luciferase, 24 h; % of positive control, neutral wells = 0; activation, % at 12.5 µM; hit rate 0.75% among 300,000;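 active = mean activation of at least 80% with every replicate also reaching 80%; inconclusive = mean reaches 80% but some replicate falls short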;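 note: 0% = neutral control wells and 100% = parthenolide positive control wells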
N-glyco inh: N-linked glycosylation inhibition. D54 ERlucT glycosylation luciferase reporter, 24 h; percent of 100 nM tunicamycin response. reporter increase, % at 12.5 µM. hit rate 0.23% among 360,000. AID 588692;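 active = mean luciferase reporter signal, scaled so untreated is 0 and the glycosylation-blocking control 100, at or above a set limit in every replicate; inconclusive = mean reaches the limit but not every replicate does; inactive = mean below the limit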;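 note: luciferase carries N-glycosylation sites so blocking glycosylation raises the light; 0% = median of neutral control wells and 100% = median of 100 nM tunicamycin wells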
Wnt bcat act: activates Wnt/beta-catenin signaling in a reporter cell assay. hit rate 1.2% among 300,000. activator, plate reader. activation, % at 9.35 µM; in the data active = activation above about 30%, passing the limit was not always enough; inconclusive = no clear call, values can overlap the other calls;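 note: 0% = neutral control wells and 100% = positive control wells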
Vif imaging: blocks HIV Vif function. HEK293T cells, Vif self-association by quenched fluorescence, imaging, 24 h. hit rate 0.35% among 340,000. AID 602346. inhibition, % at 7.49 µM; in the data active = inhibition above about 50%, passing the limit was not always enough; inconclusive = no clear call, values can overlap the other calls; inactive = below about 31%
Starred values were filed as active, the others as inactive; ? = inconclusive; . = no result given. In the library only some 2.9% were active in any assay of this set; here they are far more common.

SMILES	esBAF inh	PvdQ acylase	MITF TRPM1 HTS	N-glyco inh	Wnt bcat act	Vif imaging
CCSc1nnc(NC(=O)c2csc(C)c2)s1	38	-9	84*	0	18	.
C[C@H]1CN([C@@H](C)CO)C(=O)c2cc(C3=CCCCC3)cnc2O[C@@H]1CN(C)C(=O)c1cccnc1	4	.	.	.	.	.
Cc1cccc(NC(=O)c2sc3nc(-c4ccccc4)cn3c2C)n1	51*	-5	9	-2	5	-8
CNc1ccc(/C=C/C(=O)c2cccc3ccccc23)cc1[N+](=O)[O-]	.	-10	8	46*	0	3
C[C@H]1CN([C@@H](C)CO)C(=O)Cc2cc(NS(=O)(=O)c3ccc(Cl)cc3)ccc2O[C@H]1CN(C)Cc1ccccc1	4	.	.	.	.	.
C[C@@H]1CN([C@@H](C)CO)C(=O)c2cccc(NS(=O)(=O)c3ccccc3)c2O[C@@H]1CN(C)S(C)(=O)=O	0	.	.	.	.	.
Nc1ncnc2c1ncn2[C@@H]1O[C@H](COP(=O)(O)O)[C@@H](O)[C@H]1O	-2	-2	1	1	4	106*
O=c1sc(Nc2ccccc2)nc2ccsc12	82*	-10	74	1	.	12
COC(=O)c1[nH]c2ccc(Cl)cc2c1NC(=O)C1CC1	9	8	13	2	1	2
CCOC(=O)c1c(NC(=O)CCC(=O)N2CCOCC2)sc2c1CC(C)(C)OC2	-2	7	-1	-3	12	55*
CO[C@H]1CN(C)C(=O)c2cc(NS(=O)(=O)c3ccccc3Cl)ccc2OC[C@H](C)NC[C@H]1C	1	.	.	.	.	.
O=C(NC1CCCCCC1)C(=O)NC1CC1	9	-12	.	1	1	-4
Cc1cc(O)c(C(=O)Nc2cccc(Cl)c2)c(=O)n1C	59*	-18	51	-4	6	2
CC1CCCCN1C(=O)COC(=O)c1ccc(N2CCCC2=O)cc1 (stereo unspecified)	4	-5	17	1	-2	5
c1cnc(SCCOc2cccc3ccccc23)nc1	.	-6	106*	-1	.	6
Cc1csc(=NC(=O)c2ccccc2)n1C	?	-3	.	-2	34*	0
O=C(Cc1ccc(Br)cc1)N1CCCC1	2	-7	3	1	1	0
COc1ccccc1OCc1cc(C(=O)N(C)CCC2CCOCC2)no1	54*	.	.	-1	40*	2
CC1CCCC(C)N1C(=O)CSc1nc2ccccc2s1 (stereo unspecified)	75*	-3	.	-2	.	-18
Cc1ccc(C(=O)Nc2nc(=O)n(C(=O)c3ccccc3C)s2)cc1	60*	1	22	-2	.	-5
O=C(O)CSc1ncnc2c1oc1ccccc12	-10	7	-2	1	0	16
COc1nc(-c2ccccc2)ccc1-c1noc(-c2ccccc2)n1	44*	-14	58	-3	-5	5
CCCCCCOc1ccc(N2C(=O)CC(SCCN)C2=O)cc1 (stereo unspecified)	-3	-19	.	0	6	0
CCOc1ccccc1C1C2=C(COC2=O)Nc2cc3c(cc21)OCO3 (stereo unspecified)	.	-14	-51	15	-6	81*
COc1ccc(C2CC(c3ccc4ccccc4c3)=NN2C(=O)COC(=O)C2CCC(=O)N2)cc1 (stereo unspecified)	.	5	75	-8	45*	-3
Cc1ccc(/C=C/C(=O)Nc2ccc(Oc3ccccc3)cc2)o1	.	-1	7	5	.	-9
CCCN(C)C[C@H]1OCCCC[C@H](C)Oc2ccc(NS(=O)(=O)c3ccc(F)cc3)cc2C(=O)N([C@H](C)CO)C[C@H]1C	-4	.	.	.	.	.
C[C@H](O)C#Cc1cnc2c(c1)C(=O)N([C@@H](C)CO)C[C@@H](C)[C@@H](CN(C)Cc1ccc(-c3ccccc3)cc1)O2	-2	.	.	.	.	.
